Marburg entry inh – Marburg virus entry inhibition | Marburg virus pseudotyped entry inhibition, cell reporter | Potency, µM (titrated, usually from 37.8 µM), inactives show top-dose activity change, negative = inhibition, actives largely listed as inhibitors | 300,000 tested, 1.8% active; calls by dose curve; tested in HEK293 cells; further: potency means the concentration at half of the fitted maximal effect
FMDV antiviral – foot and mouth disease virus antiviral activity; FMDV antiviral cell-based qHTS; Potency, µM (highest dose often 57.9 µM), for inactives: top-dose activity change, negative = inhibition, usual class: inhibitors; 410,000 tested, 1.2% active; calls by dose curve; tested in HEK293T cells; further: read-out not given here; potency means the concentration at half of the fitted maximal effect; nearly all actives have a fitted effect of over 45% in size
HCMV antiviral – blocks human cytomegalovirus replication | HFF cells, HCMV-luciferase reporter, 72 h; stronger effect = lower value | activity change, negative = inhibition, % at 57.5 µM | 410,000 tested, 4.5% active | AID 1259415; in the data active means activity change below about -60%; inconclusive means no clear call, values can overlap the other calls; inactive means above about -39%
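HFF cells seeded 16 h at 37C, treated with compounds, infected with luciferase-reporter HCMV at MOI 1 PFU/cell; luciferase read at 72 h post infection, normalized to buffer-only and Salinomycin controls.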
Lassa entry inh – inhibitors of Lassa virus binding or cell entry; Lassa virus pseudotype entry inhibition, cell reporter; 300,000 tested, 1.2% active; Potency, µM (titrated, usually from 37.9 µM), for the others: at the top dose activity change, negative = inhibition, hits mostly inhibitors; AID 540256; calls by dose curve; tested in HEK293 cells; further: potency means the concentration at half of the fitted maximal effect; nearly all actives have a fitted effect of over 50% in size
Vaccinia Venus – inhibitors of vaccinia virus (Venus reporter); Vaccinia virus Venus reporter expression, fluorescence; Potency, µM (top dose mostly 36.5 µM), inactives show top-dose activity change, negative = inhibition, hits mostly inhibitors; 330,000 tested, 0.46% active; AID 720580; calls by dose curve; tested in A549 cells; further: potency means the concentration at half of the fitted maximal effect; nearly all actives have a fitted effect of over 30% in size
VACV mCherry inh – vaccinia inhibition (mCherry reporter) | Vaccinia virus mCherry reporter infection, fluorescence | Potency, µM (titrated, usually from 36.5 µM), for inactives: at the highest dose activity change, negative = inhibition, usual class: inhibitors | 310,000 tested, 0.63% active; calls by dose curve; tested in A549 cells; further: potency means the concentration at half of the fitted maximal effect; nearly all actives have a fitted effect of over 35% in size
* hit, by the source's call; i = inactive; ? = inconclusive; · = no result shown; ! = not active in a repeat; [ ] = another dose, or the depositor's remark. An excerpt weighted towards active compounds, which were near 6.5% of everything screened. On the % scale 0 is the no-effect control and ±100 the full control effect.

SMILES	Marburg entry inh	FMDV antiviral	HCMV antiviral	Lassa entry inh	Vaccinia Venus	VACV mCherry inh
CCOCc1cc(=O)[nH]c(SC)n1	·	-2%	-60*	·	-9%	i
Cc1cc(=O)[nH]c(/N=C(\N)Nc2cccc3ccccc23)n1	?	-9%	4	?	?	-10%
COc1ccc(OCC(=O)O/N=C(\N)c2ccc(OC)cc2)cc1	?	-11%	-26	?	15%	-13%
CCNc1ncc2nc(-c3cccs3)c(=O)n(Cc3ccc(F)cc3)c2n1	·	2%	·	·	·	·
CO[C@H]1[C@H](NC(=O)c2cccs2)c2ccccc2C12CCN(Cc1cccn1-c1ccccn1)CC2	·	-15%	·	·	-4%	-15%
Oc1c(Br)cc(/C=N/Nc2ccc(Cl)nn2)cc1Br	9%	-11%	-15	0%	-9%	-15%
C#CCn1cc(/C=C2\NC(=O)NC2=O)c2ccccc21	?	-4%	-4	-6%[46.1 µM]	-20%	4.5µM*
CCCCn1nnc(NC(=S)NC(=O)c2ccc(OCC)c([N+](=O)[O-])c2)n1	-6%	-12%	?	-17%	1.3µM*	?
Cc1oc2cc3oc(=O)c(CC(=O)N4CCCCC4)c(C)c3cc2c1C	4%[46.1 µM]	23%	-71*	-2%[46.1 µM]	-6%	-2%
CCOc1ccccc1C(=O)Nc1cc2c(cc1N1CCOCC1)n(C)c(=O)n2C	-13%[46.1 µM]	-20%	-112*	-2%[46.1 µM]	-8%	-9%
Cc1cn2c(=O)cc(COC(=O)c3cccc(NC(=O)COc4ccccc4)c3)nc2s1	·	-13%	?	11%[46.1 µM]	-15%	-23%
CCN(CC)CCNC(=O)c1cc2c(=O)[nH]c3ccc(C)cc3c2s1	8%[46.1 µM]	0%	3	17%[46.1 µM]	-18%	-20%
O=C1/C(=C\c2cc(Cl)c(O)c(Cl)c2)SC(=S)N1Cc1ccccc1	6.3µM*	?	-99*	4µM*	i	-5%
CCc1ccc2[nH]c3nc(SCC(=O)NNC(=O)c4ccc(C(C)(C)C)cc4)nnc3c2c1	4.6µM*	-4%	-106*	?	·	·
CC1CCN(C(=O)NC(=O)c2ccccc2)CC1	·	2%	-14	·	·	·
Cc1ccc(-n2ncc3c(N4CCCCCC4)ncnc32)cc1	·	20µM*	-99*	?	6%	-8%
CCCNC(=O)CSc1nc2ccccc2nc1Cc1ccc(Cl)cc1	·	0%	0	12%[46.1 µM]	-9%	-16%
COC(=O)C1=C(C)N(CC#C[Si](C)(C)C)C(=O)N(C(C)=O)C1c1ccccc1 (centres undefined)	-5%[14.2 µM]	·	·	·	·	·
N/C(=N\c1nc(CSc2ccc(Cl)cc2)cc(=O)[nH]1)Nc1cccc2ccccc12	?	-9%	-73*	2%	-6%	-11%
CCc1ccc(NC(=O)Cn2c(=O)n(Cc3ccc4c(c3)OCO4)c(=O)c3oc4ccccc4c32)cc1	·	-11%	6	-9%[46.1 µM]	-27%	-26%
Cc1c(Cl)cccc1Nc1nc(N)nc(CSCCO)n1	4%	-8%	19	14%	18%	16%
Cc1ccccc1-c1nc(C(=O)NCC2CCCO2)cc2c1[nH]c1ccccc12 (centres undefined)	·	?	-23	·	-21%	?
COc1ccc(C(=O)NCC(c2ccc(N(C)C)cc2)N2CCOCC2)cc1 (centres undefined)	·	4%	-77*	3%[46.1 µM]	6%	7%
COc1cc(S(=O)(=O)N2CCOCC2)ccc1NC(=O)COC(=O)CC12CC3CC(CC(C3)C1)C2	-65%	-16%	?	16µM*	·	·
CCSc1nc2c([nH]c3ccccc32)c(=O)n1-c1cccc(OC)c1	·	-26%	-63*	?	-14%	-15%
SMILES	Marburg entry inh	FMDV antiviral	HCMV antiviral	Lassa entry inh	Vaccinia Venus	VACV mCherry inh
Cc1cc(C)cc(CN2CCOc3ccc(CN4CCC(O)(c5cccnc5)CC4)cc3C2)c1	·	-19%	·	·	-9%	-2%
C[C@H]1C(C(=O)N(C)C2CCCCC2)=Cc2c(n(-c3ccc(F)cc3)c(=O)n2CCCOc2ccccc2)C=C1c1ccccc1	·	·	-29	·	·	·
Cc1cccc(C)c1N=C1NN=C(c2ccccc2F)CS1	?	-20%	0	0%	-15%	-3%
CC1OC(OC2C(O)CC(OC3C(O)CC(OC4CCC5(C)C(CCC6C5CCC5(C)C(C7=CC(=O)OC7)C(O)CC65O)C4)OC3C)OC2C)CC(O)C1O (centres undefined)	?	?	-97*	0.32µM*	0.32µM*	·
COc1ccc(-c2nc3ccc(C(=O)NCC(OC)OC)cc3nc2-c2ccc(OC)cc2)cc1	?	?	-60*	-10%	-10%	-1%
CCc1ccc2oc(-c3ccc(C)c(NC(=O)Cc4ccccc4)c3)nc2c1	·	33%	44	?	0%	-10%
O=C(Cn1c(=O)n(Cc2ccco2)c(=O)c2sc3ccccc3c21)Nc1ccc(F)cc1F	-17%[46.1 µM]	-23%	-74*	1%[46.1 µM]	-8%	-11%
CCC(=O)N1CCc2cc(CNS(=O)(=O)c3ccc(CC(C)C)cc3)ccc21	·	-15%	?	7%[46.1 µM]	-14%	-9%
Cc1ccc2nc(NC(=O)C3CCN(S(=O)(=O)c4cc([N+](=O)[O-])ccc4Cl)CC3)sc2c1	8.2µM*	?	-10	?	?	?
COc1cc(C=C2C(=O)OC(c3ccccc3)OC2=O)cc(Br)c1O (centres undefined)	12%[46.1 µM]	10µM*	3	-23%[46.1 µM]	-5%	i
Cc1ccc(CNC(=O)c2cc3c(=O)n(Cc4ccco4)ccc3nc2C)cc1	·	-12%	?	?	-5%	-5%
CCc1ccccc1NC(=O)CN(C)C(=O)Cn1cnc2ccc(Cl)cc2c1=O	1%	-26%	0	-1%	-25%	-9%
c1ccc2c(CCNc3ncnc4nc[nH]c34)cccc2c1	?	32µM*	-35	1%	·	·
COc1nc(N/N=C/c2ccc(-c3ccccc3[N+](=O)[O-])o2)nc(N2CCOCC2)n1	?	-11%	55	1%	-7%	i
O=C(/C=C/c1ccco1)Nc1nc(-c2ccc(F)c(F)c2)cs1	·	35µM*	·	·	·	·
Cc1cccc(NS(=O)(=O)c2ccc3[nH]c4c(c3c2)CCCCCC4)c1	·	27%	-103*	-20%[46.1 µM]	-16%[7.34 µM]	-19%[7.34 µM]
Cc1[nH]nc2c1C(c1ccc(F)cc1)N(Cc1ccccc1)C2=O (centres undefined)	·	·	-39	·	·	·

High-throughput results as filed in PubChem BioAssay.
